Source: PubChem BioAssay
ADAM10 inh: human ADAM10 inhibitors, primary screen, biochemical, QFRET, HTS. recombinant ADAM10, EDANS/DABCYL FRET peptide cleavage, 3 h. inhibition, % at 7 µM. 370,000 compounds, 0.62% hits. AID 720582, 2013;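 active means inhibition above a per-campaign cutoff equal to the mean of compounds falling between control-based bounds plus 3 SD, cut at about 20% in these data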;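 further: 0% = DMSO wells while the 100% control is not disclosed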
APOBEC3A inh: APOBEC3A ssDNA deaminase inhibitors, primary screen, selectivity assay for APOBEC3G inhibitor project, biochemical, FAM/TAMRA oligo cleavage fluorescence | inhibition, % at 20 µM | recombinant A3A, FAM/TAMRA ssDNA deamination fluorescence | DNA dC->dU-editing enzyme APOBEC-3A (Homo sapiens), P31941 | 330,000 compounds, 0.41% hits;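 active means at least 40% inhibition at 20 µM here, with at most 30% in a related deaminase screen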;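 further: plate controls were A3A with DMSO for no effect and wells lacking A3A enzyme for full effect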
APOBEC3G inh: APOBEC3G DNA deaminase inhibitors, primary screen, biochemical, fluorescence, single-stranded DNA substrate, uHTS; 330,000 compounds, 0.28% hits; recombinant A3G, ssDNA deamination FAM/TAMRA fluorescence; inhibition, % at 20 µM; DNA dC->dU-editing enzyme APOBEC-3G (Homo sapiens), Q9HC16;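 active means inhibition of at least 40% at 20 µM, with no more than 30% in the related APOBEC3A deaminase screen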;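 further: plate controls were DMSO wells with A3G for no effect and wells lacking A3G enzyme for full effect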
CendR NRP1 mod: modulators of CendR peptide binding to NRP-1, primary screen, biochemical, fluorescence polarization, uHTS; 360,000 compounds, 0.85% hits; Neuropilin-1 (Homo sapiens), O14786; AID 602438, 2012; inhibition, % at 25 µM; FAM-RPARPAR peptide binding to NRP-1;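 active means inhibition or corrected inhibition above about 18%, plus a signal ratio from 0.5 to 1.5, limit read from the data, passing the limit was not always enough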
ADAM17 inh: ADAM17 inhibitors, primary screen, biochemical, QFRET. Disintegrin and metalloproteinase domain-containing protein 17 (Homo sapiens), P78536. inhibition, % at 6.95 µM. 370,000 compounds, 0.83% hits. recombinant ADAM17, EDANS/DABCYL FRET peptide cleavage. AID 720648, 2013;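 active means inhibition above the mean of compounds lying between control limits plus 3 SD, set per campaign, cut at about 8.5% in these data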;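 further: 0% = DMSO-only wells as the low control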
Target sequence (P78536 215-824 limits assumed): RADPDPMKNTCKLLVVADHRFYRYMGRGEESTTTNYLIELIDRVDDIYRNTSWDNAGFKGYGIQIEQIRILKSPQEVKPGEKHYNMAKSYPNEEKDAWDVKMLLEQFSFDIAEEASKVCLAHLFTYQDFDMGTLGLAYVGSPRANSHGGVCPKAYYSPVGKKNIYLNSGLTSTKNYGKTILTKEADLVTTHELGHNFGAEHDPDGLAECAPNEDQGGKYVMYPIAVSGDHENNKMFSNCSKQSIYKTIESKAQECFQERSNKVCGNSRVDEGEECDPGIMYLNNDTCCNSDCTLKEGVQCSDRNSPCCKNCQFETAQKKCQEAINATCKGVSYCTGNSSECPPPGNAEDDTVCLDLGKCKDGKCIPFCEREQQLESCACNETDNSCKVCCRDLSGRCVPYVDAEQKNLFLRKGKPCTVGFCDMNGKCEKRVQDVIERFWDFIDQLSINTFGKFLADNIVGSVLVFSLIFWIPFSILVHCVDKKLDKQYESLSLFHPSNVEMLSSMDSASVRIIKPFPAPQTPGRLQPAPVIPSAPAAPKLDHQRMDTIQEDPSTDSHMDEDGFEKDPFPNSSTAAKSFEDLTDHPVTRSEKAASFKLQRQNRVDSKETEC
APOBEC3A confirm: APOBEC3A deaminase inhibitors, retest, confirmation, selectivity assay for APOBEC3G inhibitor project, biochemical, single concentration, fluorescence readout; shares compounds with APOBEC3A inh; recombinant A3A, ssDNA deaminase UDG fluorescence assay; inhibition, % at 20 µM; 1,400 compounds, 63% hits;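 active means inhibition reaching a set limit, 80% of the first screen's cutoff, at 20 µM in any replicate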;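 further: plate controls were DMSO wells with A3A for no effect and wells lacking A3A enzyme for full effect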
UDG A3A counter: E. coli UDG inhibitors, confirmation, counter-screen for APOBEC3A inhibitor project, biochemical, single concentration, fluorescence, FAM/TAMRA oligo; shares compounds with APOBEC3A inh; UDG counterscreen, FAM/TAMRA uracil oligo fluorescence; inhibition, % at 20 µM; 1,000 tested, under 10 active; AID 504714, 2011; call rule not given here
Active calls of the source: *. In the library only some 2.4% were active in any assay of this set; here they are far more common.

For COc1ccc(N2CCN(C(=O)c3ccc(OCc4c(C)noc4C)c(OC)c3)CC2)cc1 the results were ADAM10 inh -2, APOBEC3A inh -4, APOBEC3G inh -2, CendR NRP1 mod 8 and ADAM17 inh 1.
Screening COc1cccc(/C=C2\CC3(OC(=O)C4CCCC4)CCCN2C3)c1 (stereo not given) returned ADAM10 inh -8 and ADAM17 inh 0.
`COc1ccc(NC(=O)/C(C#N)=C\c2ccc(Br)o2)cc1` gave ADAM10 inh -10, APOBEC3A inh 71*, APOBEC3G inh 21, CendR NRP1 mod 1, ADAM17 inh -5, APOBEC3A confirm 42* and UDG A3A counter -2.
CCOC(=O)[C@]12CCCC=C1N(Cc1ccccc1)C(=O)[C@H](CC(=O)N1CCCCCC1)C2 was read as ADAM10 inh -10, CendR NRP1 mod 4 and ADAM17 inh -5.
COc1ccc(C(C(=O)NCCC(C)C)N(CCO)C(=O)c2snc(C(N)=O)c2N)cc1 (stereo not given) was read as ADAM10 inh -124, APOBEC3A inh 77*, APOBEC3G inh 0, CendR NRP1 mod 5, ADAM17 inh -44 and APOBEC3A confirm -1.
For COC(=O)[C@]12C[C@H](CC(=O)NCCCCc3ccccc3)C(=O)N(Cc3cccc4ccccc34)C1=C[C@H](C1CCCC1)O[C@@H]2C the results were ADAM10 inh -13 and ADAM17 inh -6.
`CS(=O)(=O)c1ccc(Cl)c(NC(=O)CCCc2nc3ccccc3c(=O)[nH]2)c1` gave ADAM10 inh -7, APOBEC3A inh 41*, APOBEC3G inh 4, CendR NRP1 mod 8, ADAM17 inh 1 and APOBEC3A confirm 2.
CCN(CC)CCOc1ccc2c(c1)C(=NO)c1cc(OCCN(CC)CC)ccc1-2 was read as ADAM10 inh 4, APOBEC3A inh 47*, APOBEC3G inh 26, CendR NRP1 mod 8, ADAM17 inh -1, APOBEC3A confirm 37* and UDG A3A counter -1.
Screening O=C(NNC(=O)c1cccc(-n2cccc2)c1)c1ccc(F)cc1 returned ADAM10 inh -3, APOBEC3A inh 42*, APOBEC3G inh 18, CendR NRP1 mod -17, ADAM17 inh -2, APOBEC3A confirm 28* and UDG A3A counter -1.
`COc1ccccc1OCC(=O)N1CCN(S(=O)(=O)c2ccc(Cl)cc2)CC1` gave ADAM10 inh -5, APOBEC3A inh 53*, APOBEC3G inh 5, CendR NRP1 mod -7, ADAM17 inh -3 and APOBEC3A confirm 1.
`O=C1OC(c2ccc(Cl)cc2)=C/C1=C/c1cccnc1` gave ADAM10 inh 1, APOBEC3A inh 62*, APOBEC3G inh 13, CendR NRP1 mod -11, ADAM17 inh -5, APOBEC3A confirm 37* and UDG A3A counter 4.
COC(=O)CC[C@@H](/C=C/C(=O)OC(C)(C)C)Sc1ccc(C(C)(C)C)cc1 was read as ADAM10 inh 2 and ADAM17 inh 0.
`CCOC(=O)N[C@H](C(=O)N1CCC[C@H]1C(=O)NC1CCCC1)C1CCCCC1` gave ADAM10 inh 1 and ADAM17 inh -6.
For COc1ccc(Cl)cc1C(=O)NNC(=O)c1csc(N2CCOCC2)n1 the results were ADAM10 inh 2, APOBEC3A inh 41*, APOBEC3G inh -6, CendR NRP1 mod 1, ADAM17 inh 1, APOBEC3A confirm -4 and UDG A3A counter 3.
CC(OC(=O)CCCN=C1NS(=O)(=O)c2ccccc21)C(=O)NC1CCCCC1C (stereo not given) was read as ADAM10 inh -7, APOBEC3A inh 51*, APOBEC3G inh 12, CendR NRP1 mod 15, ADAM17 inh -5 and APOBEC3A confirm 2.
Cc1ccc(CCNC(=O)C2CC(=O)N(C3CCCCC3)C2)cc1 (stereo not given) was read as ADAM10 inh -1, APOBEC3A inh -4, APOBEC3G inh -4, CendR NRP1 mod -4 and ADAM17 inh 0.
Screening CCC(Oc1ccccc1OC)C(=O)Nc1ccc2c(c1)OCCO2 (stereo not given) returned ADAM10 inh 4, CendR NRP1 mod 3, ADAM17 inh -4 and APOBEC3A confirm 57*.
For O=[N+]([O-])c1ccc(CSc2nnc(-c3cccc(Cl)c3)n2Cc2ccco2)cc1 the results were ADAM10 inh 7 and ADAM17 inh 5.
Screening O=C(NCCCCC(NC(=O)c1ccccc1)C(=O)O)OCc1ccccc1 (stereo not given) returned ADAM10 inh -1 and ADAM17 inh -3.
`CCN1CCN(c2ccc(S(=O)(=O)N3CCCCC3)cc2NC(=O)CC(NC(C)=O)c2ccccc2)CC1` (stereo not given) gave ADAM10 inh -3, APOBEC3A inh 88*, APOBEC3G inh 13, CendR NRP1 mod 2, ADAM17 inh -2, APOBEC3A confirm 65* and UDG A3A counter 3.
Screening O=C(CSc1nnc(-c2cccnc2)n1-c1ccc(Cl)cc1)Nc1ccccc1-c1ccccc1 returned ADAM10 inh 6 and ADAM17 inh 2.
For C[n+]1cccc(C(=O)NNC(=O)C23CC4CC(CC(C4)C2)C3)c1 the results were ADAM10 inh -12, APOBEC3A inh 82*, APOBEC3G inh 21, CendR NRP1 mod 12, ADAM17 inh -7, APOBEC3A confirm 69* and UDG A3A counter -3.
For CC1(C)C=Cc2ccc(O)c(C(=O)/C=C/c3ccccc3)c2O1 the results were ADAM10 inh 5 and ADAM17 inh 2.
`O=C(NCCc1ccccc1)c1cc2ncc(Br)cn2n1` gave ADAM10 inh 0, APOBEC3A inh 76*, APOBEC3G inh -3, CendR NRP1 mod 8, ADAM17 inh 0, APOBEC3A confirm 44* and UDG A3A counter 4.
For Cc1ccccc1-c1noc(CCC(=O)NCC2CCCO2)n1 (stereo not given) the results were ADAM10 inh -1, APOBEC3A inh 44*, APOBEC3G inh 11, CendR NRP1 mod -14, ADAM17 inh 4 and APOBEC3A confirm 3.
`C[C@@H]1CN([C@@H](C)CO)C(=O)CCCn2cc(nn2)CO[C@H]1CN(C)C(=O)Nc1ccc(F)cc1` gave ADAM10 inh -13 and ADAM17 inh -3.
